In PubChem BioAssay (NCATS):
Positions of bridges follow the written chain, without caps; N, C: chain ends. Non-standard residues stand in square brackets, D forms with d. Residues, ends and D or L forms follow the SMILES beside them. ξ: configuration not given here. *: point of attachment. Octanoyl(6-Me) = CCC(C)CCCCC(=O)*; ξThr(3R) = C[C@@H](O)C(N)C(=O)O; dDab = NCC[C@@H](N)C(=O)O; Dab = NCC[C@H](N)C(=O)O

How the values were obtained:
[1] = qHTS profiling of the MIPE4 collection as inhibitors of Plasmodium falciparum (3D7) proliferation (AID 743344);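 also: scaled between DMSO vehicle wells and 0.29 µM artemisinin as full inhibition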; conditions: P. falciparum 3D7 in erythrocytes, SYBR Green DNA fluorescence, 72 h; at 28.5 µM unless noted
How it was run: (§1)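 Erythrocytes infected with P. falciparum (0.3% parasitemia, 2.5% hematocrit) incubated with compounds 72 h at 37 C, 5% CO2. Lysis with saponin/Triton buffer containing SYBR Green I, overnight at room temperature in the dark; DNA fluorescence (485/535 nm) normalised to 0.29 uM artemisinin and DMSO.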

[2] = qHTS profiling of the MIPE4 collection as inhibitors of Plasmodium falciparum (DD2) proliferation (AID 743345); conditions: P. falciparum Dd2 in erythrocytes, SYBR Green DNA, 72 h; at 28.5 µM unless noted
How it was run: as §1

[3] = qHTS profiling of the MIPE4 collection as inhibitors of Plasmodium falciparum (DD2) proliferation (Rep 2) (AID 743346); conditions: P. falciparum Dd2 in erythrocytes, SYBR Green DNA, 72 h; at 28.5 µM unless noted
How it was run: as §1

Row | SMILES | parasite growth, % of DMSO control [1] | parasite growth remaining, % of DMSO control (lower = more inhibition) [2] | parasite growth, % of control (lower = inhibition) [3]
1 | CCC(C)CCCCC(=O)N[C@@H](CCN)C(=O)NC(C(=O)N[C@H](CCN)C(=O)N[C@@H]1CCNC(=O)C([C@@H](C)O)NC(=O)[C@@H](CCN)NC(=O)[C@@H](CCN)NC(=O)[C@@H](CC(C)C)NC(=O)[C@H](Cc2ccccc2)NC(=O)[C@H](CCN)NC1=O)[C@@H](C)O (stereo partly drawn) ({Octanoyl(6-Me)}-[Dab][ξThr(3R)][dDab][dDab][Dab]F[dL][dDab][dDab][ξThr(3R)]; lactam 4-C) | 407% | 124% | 83.7%
2 | COc1ccc(C=Cc2cc(OC)c(OC)c(OC)c2)cc1NC(=O)[C@H](N)CO | 75.4% | 75.1% | 79.9%
3 | O=c1[nH]c(=O)n([C@H]2C[C@@H](O)[C@@H](CO)O2)cc1F | 183% | 79.8% | 58.8%
4 | O=C1NC(=O)C(=Cc2ccc3nccc(-c4ccncc4)c3c2)S1 | 6.28% | 7.95% | 7.98%
5 | C[C@H]1C[C@H]2[C@@H]3CCC4=CC(=O)C=C[C@]4(C)[C@@H]3C(=O)C[C@]2(C)[C@@]1(O)C(=O)CO | 63% | 97.9% | 81.9%
6 | C[C@@]12C[C@@]3(O)O[C@@H](O1)[C@]1(COC(=O)c4ccccc4)[C@@H]3C[C@@]12O[C@@H]1O[C@H](CO)[C@@H](O)[C@H](O)[C@@H]1O | 90.9% | 96.7% | 141%
7 | COc1ccc(S(=O)(=O)Nc2cc(-c3c(O)ccc4ccccc34)c(O)c3ccccc23)cc1 | 29.2% | 94.7% | 23.7%
8 | COc1cc([C@@H]2c3cc4c(cc3[C@@H](O[C@@H]3O[C@@H]5CO[C@@H](c6cccs6)O[C@@H]5[C@H](O)[C@@H]3O)[C@H]3COC(=O)[C@H]23)OCO4)cc(OC)c1O | 5.39% | 8.04% | 9.32%
9 | COc1ccc(C[C@@H](C)[C@@H](C)Cc2ccc(OC)c(OC)c2)cc1OC | 62.3% | 87.5% | 60.3%
10 | O=C(Nc1ccc(Oc2ccnc3[nH]ccc23)c(F)c1)c1cccn(-c2ccc(F)cc2)c1=O | 35.8% | 69.1% | 29.2%
11 | Nc1cccc2c1C(=O)N(C1CCC(=O)NC1=O)C2=O (stereo not drawn) | 97.4% | 95.1% | 113%
12 | COc1ccc(CCC(=O)c2c(O)cc(O[C@@H]3O[C@H](CO)[C@@H](O)[C@H](O)[C@@H]3O[C@@H]3O[C@@H](C)[C@H](O)[C@@H](O)[C@@H]3O)cc2O)cc1O | 6.07% | 17.8% | 41.2%
13 | Oc1cc(-c2nc(-c3ccccc3)[nH]c2-c2ccncc2)ccc1Cl | 5.77% | 9.67% | 8.42%
14 | CCCNC(=O)[C@H]1O[C@H]1C(=O)N[C@H](C(=O)N1CCC[C@@H]1C(=O)OC)C(C)CC (stereo partly drawn) | 88% | 94.3% | 52.3%
15 | CO[C@@H]1[C@@H](O)[C@H](O)[C@@H](n2c3c(Cl)cccc3c3c4c(c5c6cccc(Cl)c6[nH]c5c32)C(=O)NC4=O)O[C@@H]1CO | 7.5% | 7.89% | 8.26%
16 | C[C@]12C=CC(=O)N[C@@H]1CC[C@H]1[C@H]3CC[C@@H](C(=O)Nc4cc(C(F)(F)F)ccc4C(F)(F)F)[C@@]3(C)CC[C@@H]12 | 9.6% | 9.12% | 23.9%
17 | C=CC(=O)Nc1ccc2ncnc(Nc3ccc(OCc4cccc(F)c4)c(Cl)c3)c2c1 | 6.97% | 19.9% | 16.4%
18 | CCN(CC)Cc1ccc2cc(COC(=O)Nc3ccc(C(=O)NO)cc3)ccc2c1 | 4.38% | 6.93% | 6.48%
19 | Cc1ccc2nc(NCCN)c3ncc(C)n3c2c1 | 63.3% | 41.2% | 33.4%
20 | O=C1NC(=O)[C@@H](c2cn3c4c(cccc24)CCC3)[C@H]1c1c[nH]c2ccccc12 | 54.8% | 94.8% | 86.1%
21 | COc1cc(C(=O)NC2CCN(C)CC2)ccc1Nc1ncc2c(n1)N(C1CCCC1)CCC(=O)N2C(C)C | 5.76% | 7.51% | 15.5%
